Reference: PubChem BioAssay AID932 (The Scripps Research Institute Molecular Screening Center, 2007)
Screen size: about 200,000 compounds; about 5,100 (2.5%) were called active.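 The calls were made as follows: active = activation above the screen-wide mean activation plus 3 SD (cut at about 130% in these data); inactive = the rest.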 Shown is part of a subset that was picked to be rich in actives.

Test: STAT1 signaling activators, primary screen, cell-based, HTS, luciferase reporter (AID 932);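 also: raw ratio to IFN-gamma control signal so 100% means no change and 0% no light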
Details: NIH 3T3 STAT1-luciferase reporter, IFN-gamma, luminescence; at 5.5 µM; hits give high values; 100% = IFN-gamma alone, no compound

Structure (SMILES)	activation (% of control)
O=C(/C=C/c1ccccc1)c1ccoc1	98% (inactive)
COC(=O)c1ccccc1SC1CC(=O)N(c2cccc(C)c2)C1=O (stereo not given)	94.5% (inactive)
O=C(/C=C/c1cnc2ccccc2n1)NC1CCCCCC1	142% (active)
COc1ccc(C2=NN(c3nc4ccccc4s3)C(=O)C2)cc1	101% (inactive)
Cc1cccc(NC(=O)c2cccc(C(F)(F)F)c2)c1	107% (inactive)
COc1ccc(C2Nc3ccccc3C(=O)N2c2ccc(Cl)cc2)cc1Cn1cc([N+](=O)[O-])cn1 (stereo not given)	181% (active)
CC(C)(C)C(=O)NCCCNc1ccc([N+](=O)[O-])cc1	112% (inactive)
NS(=O)(=O)c1ccc(NC(=S)NNC(=O)c2cccs2)cc1	104% (inactive)
CC1CN(CCOc2ccccc2[N+](=O)[O-])CC(C)O1 (stereo not given)	101% (inactive)
COc1ccc(-n2cc(CN(C)Cc3n[nH]c(=O)[nH]3)c(-c3cccc(F)c3)n2)cc1	104% (inactive)
Fc1ccc2nc(N3CCCCC3)sc2c1	147% (active)
Cc1ccc(S(=O)(=O)N2CCOCC2)cc1C(=O)NC(=S)N(Cc1ccccc1)C(C)C	102% (inactive)
CC(NC(=O)COC(=O)c1ccc2c(c1)OCO2)c1ccccc1 (stereo not given)	102% (inactive)
CCOc1ccc(C(=O)NC2CCN(CC(=O)NCc3cccs3)CC2)cc1	105% (inactive)
O=C(Nc1cccc(Cl)c1N1CCOCC1)c1ccc2c(c1)OCCO2	92.9% (inactive)
CCc1cc2c(=O)c(-c3nc4ccccc4n3C)c(CCCC(=O)O)oc2cc1OC(=O)C(C)(C)C	90.5% (inactive)
O=C(COC(=O)c1ccccn1)Nc1cccc2ccccc12	103% (inactive)
CCCC(=O)Nc1cccc(-c2cn3ccsc3n2)c1	108% (inactive)
Cn1c(=NC(=O)C2CC2)sc2cc(F)cc(F)c21	108% (inactive)
CCc1ccc(NC(=O)CC2C(=O)NCCN2C(=S)Nc2ccccc2)cc1 (stereo not given)	100% (inactive)
CCNC(=O)NNC(=O)C1CC(c2cccs2)=NO1 (stereo not given)	100% (inactive)
CCOC(=O)C1CCN(c2ccc(C(=O)O)cc2[N+](=O)[O-])CC1	98.3% (inactive)
Cc1ccc(NC(=S)N(CCN(C)C)Cc2cccs2)cc1C	97.2% (inactive)
CNC(=S)N/N=C/c1ccc(OCc2ccccc2)c(Br)c1	119% (inactive)
C/C(=N\NC(=O)c1cccc(N2CCCC2=O)c1)c1ccc(N)cc1	113% (inactive)

Structure (SMILES)	activation (% of control)
O=C(Oc1cccc(NC2=NS(=O)(=O)c3ccccc32)c1)c1ccncc1	92.7% (inactive)
CCOC(=O)CCNC(=O)N1CCCC(C(=O)c2ccccc2SC)C1 (stereo not given)	92.5% (inactive)
CN(Cc1nc2ccc(F)cc2[nH]1)Cc1nc(CC2CC2)no1	107% (inactive)
COCCCNC(=S)N(Cc1ccccc1)Cc1ccc(F)cc1	90% (inactive)
CC(=O)Nc1ccc(S(=O)(=O)Nc2nccc(/C=C/c3ccccc3F)n2)cc1	98.1% (inactive)
CN(Cc1cccc2ncccc12)C(=O)CC1C(=O)NCCN1Cc1ccc(F)cc1 (stereo not given)	98.1% (inactive)
CN(C(=O)CSc1nncc2ccccc12)C1CCCCC1	131% (active)
Cc1ccc(/C=N/NC(=O)CSc2nc3ccccc3o2)cc1	111% (inactive)
Cc1ccc(S(=O)(=O)N(NC2=NS(=O)(=O)c3ccccc32)C(=O)c2ccccc2)cc1	106% (inactive)
CCn1c(/C=C/Nc2ccccc2)[n+](CC)c2ccc(C(=O)OCC(F)(F)F)cc21	88.3% (inactive)
Cc1nccc(-c2ccc(-n3c(C)ccc3C)cc2)n1	101% (inactive)
O=C(Nc1cccc(Cl)c1)OCc1ccccn1	130% (active)
Cc1nn(-c2ccccc2)c2c1C(c1cccc([N+](=O)[O-])c1)N(c1ccccc1)C(=O)N2 (stereo not given)	97.4% (inactive)
Clc1ccc(Nc2nc(-c3cccs3)cs2)nc1	196% (active)
Cc1ccc(Nc2nc(-c3ccc(O)cc3O)cs2)nc1	143% (active)
Cc1[nH]nc(SCC(=O)NCC(C)C)c1[N+](=O)[O-]	102% (inactive)
CC(C)OC(=O)Cn1nc(C(F)(F)F)c2c1CCCC2	96.5% (inactive)
COc1ccc(C(=O)CSc2nnnn2C)c(OC)c1	107% (inactive)
CCCCSc1nc2ccccc2[nH]1	121% (inactive)
COc1ccc(C(C)=O)cc1CSc1nc2nc(C)cc(C)n2n1	93.7% (inactive)
COc1ccc(-c2csc(N3CCN(Cc4ccc5c(c4)OCO5)CC3)n2)cc1	101% (inactive)
O=C(Nc1ccn(Cc2ccccc2)n1)c1n[nH]c([N+](=O)[O-])c1Cl	121% (inactive)
N=c1c2c(-c3ccccc3)c(-c3ccccc3)n(Cc3ccccc3)c2ncn1CCCO	102% (inactive)
O=[N+]([O-])c1ccc(NCCCO)c(C(F)(F)F)c1	105% (inactive)
COc1ccc(-c2noc(-c3cccc(OC)c3OC)n2)cc1OC	144% (active)

Structure (SMILES)	activation (% of control)
O=C(Nc1cccc(C(F)(F)F)c1)c1ccc(N2CCNCC2)c([N+](=O)[O-])c1	90.2% (inactive)
O=C(Nc1ccccc1)OCc1cc(-c2ccc(Cl)cc2)on1	95.6% (inactive)
O=C1NC(c2cccc(Cl)c2)Nc2ccccc21 (stereo not given)	107% (inactive)
COc1ccc(Nc2nc(Cl)nc(NCc3ccco3)n2)cc1	104% (inactive)
O=C(Nc1ccc(F)c([N+](=O)[O-])c1)C1CC(=O)N(Cc2ccccc2)C1 (stereo not given)	95.9% (inactive)
O=C1c2ccccc2NC(c2ccc(-c3cccc(Cl)c3)o2)N1O (stereo not given)	132% (active)
O=C(NCCSc1ccccc1)c1ccco1	134% (active)
CCOC(=O)c1ccc(NC(=O)c2cc(=O)[nH]c3ccccc23)cc1	102% (inactive)
COc1ccc(C2CC(c3cccs3)=NN2c2ccccc2)cc1 (stereo not given)	93.2% (inactive)
CCn1ncc(CNC(=O)C2(C)CC2(Br)Br)c1C (stereo not given)	90% (inactive)
Cc1cc(Oc2ccccc2)nc(N2CCOCC2)n1	100% (inactive)
CCOC(=O)c1cc2c(=O)n3ccccc3nc2n(CC(C)C)c1=NC(=O)c1c(-c2c(F)cccc2Cl)noc1C	89.8% (inactive)
CCOC(=O)c1c(C)n(C)c2ccc(OC)c(NS(=O)(=O)CC)c12	111% (inactive)
CC(C)(C)C1CCC(=NNC(=O)c2ccc(Br)o2)CC1 (stereo not given)	121% (inactive)
COc1ccc(NC(=O)Nc2ccc3nsnc3c2)cc1	146% (active)
Nc1ccc(SCCN2C(=O)c3ccccc3C2=O)cc1	129% (active)
CCOc1ccc(OCc2cccc(C(=O)N(CC)CC)c2)cc1	43.9% (inactive)
O=C(NCc1ccccn1)Nc1ccc(F)cc1	108% (inactive)
Cc1ccccc1C(=O)Nc1ccc(N2CCCCCC2)cc1	141% (active)
CN1CCN(c2ccc(NC(=O)c3ccc4c(c3)[nH]c(=O)n4Cc3ccc(F)cc3)cc2)CC1	98.7% (inactive)
CCOC(=O)c1sc(NC(=O)c2ccncc2)nc1C	109% (inactive)
Cc1noc(C)c1CCC(=O)O	95.1% (inactive)
CN(CC(=O)Nc1ccccc1[N+](=O)[O-])Cc1ccc(Br)cc1	97.7% (inactive)
COc1cccc(-c2nc3cc(C)ccc3o2)c1	106% (inactive)
Cc1ccc(-c2csc(NC(=O)c3cnccn3)n2)cc1C	105% (inactive)

Structure (SMILES)	activation (% of control)
O=C(Nc1cccc(-c2nnc(-c3ccccc3)o2)c1)C1CCCO1 (stereo not given)	120% (inactive)
CCOC(=O)N/N=C/c1cccnc1	102% (inactive)
O=C(C1=C[C@H](c2coc3ccccc3c2=O)C[C@H](OCc2ccc(CO)cc2)O1)N1CCOCC1	102% (inactive)
C/C(=N\OC(=O)c1ccccc1)c1c(C)nc2cc(C)ccn12	99.5% (inactive)
CCCn1c(SCC(=O)Nc2ccc(C)c(S(=O)(=O)N3CCOCC3)c2)n[nH]c1=O	90.6% (inactive)
COC(=O)c1ccc(NCC(=O)c2ccccc2)cc1	133% (active)
Cc1ccc(C(=O)/C=C/Nc2ccc(S(=O)(=O)Nc3onc(C)c3C)cc2)cc1	142% (active)
O=C1N=C(N2CCOCC2)S/C1=C\C=C/c1ccccc1	141% (active)
N#CCC(=O)N/N=C/c1ccc(SCC(=O)Nc2ccccc2)o1	108% (inactive)
CC1CN(S(=O)(=O)c2ccc(C(=O)NN3CCN(C)CC3)cc2)CC(C)O1 (stereo not given)	100% (inactive)
O=C(NCc1ccncc1)NC12CC3CC(CC(C3)C1)C2	94.6% (inactive)
O=C(/C=C/c1ccco1)Nc1cccc(-c2nc3ccccc3[nH]2)c1	119% (inactive)
Cc1ccc(O)c(CCc2ccccc2)n1	104% (inactive)
O=C(Nc1nnc(C2COc3ccccc3O2)o1)c1ccc(F)cc1 (stereo not given)	98.5% (inactive)
O=C(N/N=C/c1ccc([N+](=O)[O-])cc1)C(=O)N1CCCC1	107% (inactive)
Cc1ccc(NC(=O)CSc2nnc(COc3ccccc3C)o2)cc1	103% (inactive)
Cc1cccc(NC(=O)Nc2nnc(-c3ccccc3)o2)c1	99.5% (inactive)
CCOC(=O)/C(C#N)=C/c1ccc(N2CCCCC2)cc1	155% (active)
COc1cccc(C(=O)Nc2ccc(N3CCCC3)cc2)c1	127% (inactive)
CCN(CC)N=Nc1cccc(NC(C)=O)c1	88.6% (inactive)
CCCCCC(=O)Nc1ccc(-c2cn3cccnc3n2)cc1	103% (inactive)
N#CCSc1nc2ccc(N3CCOCC3)cc2c(=O)n1CCc1ccccc1	102% (inactive)
CC(=O)c1sc(NC(=O)CCCOc2ccccc2C)nc1C	105% (inactive)
COc1cc(C(=O)OCc2ccc([N+](=O)[O-])cc2)cc(OC)c1OC	104% (inactive)
Brc1ccc(-c2nnc(-c3ccccc3)o2)o1	138% (active)
